# About 410 targets per protein were measured; listed, in parts, are those with the strongest signals and a random draw of the rest.
# Assays:
# Assay in all cases: glycan array binding signal (z-score within array); higher = stronger binding
# Conditions in all cases: glycan notation: IUPAC condensed, linker removed
# Fuc(a1-2)Gal(b1-3)GalNAc = biological target: Fuc(a1-2)Gal(b1-3)GalNAc
# In short: (§1)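 The Consortium for Functional Glycomics database supplied 3228 glycan arrays, of which those lacking an available protein sequence were dropped. The binding signal, a within-array Z-score, was averaged across arrays of the same protein sequence and across linkers. Negative scores can be read as non-binding.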
# Fuc(a1-2)Gal(b1-4)Glc6S = biological target: Fuc(a1-2)Gal(b1-4)Glc6S
# In short: as §1
# Fuc(a1-2)Gal(b1-4)GlcNAc = biological target: Fuc(a1-2)Gal(b1-4)GlcNAc
# In short: as §1
# [1] = biological target: Fuc(a1-2)Gal(b1-4)GlcNAc(b1-2)Man(a1-3)[Fuc(a1-2)Gal(b1-4)GlcNAc(b1-2)Man(a1-6)]Man(b1-4)GlcNAc(b1-4)GlcNAc
# In short: as §1
# [2] = biological target: Fuc(a1-2)Gal(b1-4)GlcNAc(b1-3)Gal(b1-4)GlcNAc
# In short: as §1
# [3] = biological target: Fuc(a1-2)Gal(b1-4)GlcNAc(b1-3)Gal(b1-4)GlcNAc(b1-3)Gal(b1-4)GlcNAc
# In short: as §1
# [4] = biological target: Fuc(a1-2)Gal(b1-4)GlcNAc(b1-3)[Fuc(a1-2)Gal(b1-4)GlcNAc(b1-6)]GalNAc
# In short: as §1
# [5] = biological target: Fuc(a1-2)Gal(b1-4)GlcNAc6S
# In short: as §1
# [6] = biological target: Fuc(a1-2)Gal(b1-4)[Fuc(a1-3)]GlcNAc
# In short: as §1
# [7] = biological target: Fuc(a1-2)Gal6S(b1-4)Glc6S
# In short: as §1
# [8] = biological target: Fuc(a1-2)[Gal(a1-3)]Gal(b1-3)GlcNAc(b1-2)Man(a1-3)[Fuc(a1-2)[Gal(a1-3)]Gal(b1-3)GlcNAc(b1-2)Man(a1-6)]Man(b1-4)GlcNAc(b1-4)GlcNAc
# In short: as §1
# [9] = biological target: Fuc(a1-2)[Gal(a1-3)]Gal(b1-4)GlcNAc(b1-2)Man(a1-3)[Fuc(a1-2)[Gal(a1-3)]Gal(b1-4)GlcNAc(b1-2)Man(a1-6)]Man(b1-4)GlcNAc(b1-4)[Fuc(a1-6)]GlcNAc
# In short: as §1
# [10] = biological target: Fuc(a1-2)[Gal(a1-3)]Gal(b1-4)[Fuc(a1-3)]Glc
# In short: as §1
# [11] = biological target: Fuc(a1-2)[Gal(a1-3)]Gal(b1-4)[Fuc(a1-3)]GlcNAc(b1-3)GalNAc
# In short: as §1
# [12] = biological target: Fuc(a1-2)[GalNAc(a1-3)]Gal
# In short: as §1
# Fuc(a1-3)GlcNAc = biological target: Fuc(a1-3)GlcNAc
# In short: as §1
# [13] = biological target: Fuc(a1-3)[Gal(b1-4)]GlcNAc(b1-4)Gal(b1-4)[Fuc(a1-3)]GlcNAc(b1-4)Gal(b1-4)[Fuc(a1-3)]GlcNAc
# In short: as §1
# [14] = biological target: Gal(a1-3)Gal(b1-4)GlcNAc(b1-3)GalNAc
# In short: as §1
# [15] = biological target: Gal(a1-3)Gal(b1-4)[Fuc(a1-3)]GlcNAc(b1-2)Man(a1-3)[Gal(a1-3)Gal(b1-4)[Fuc(a1-3)]GlcNAc(b1-2)Man(a1-6)]Man(b1-4)GlcNAc(b1-4)GlcNAc
# In short: as §1
# Gal(a1-6)Glc = biological target: Gal(a1-6)Glc
# In short: as §1
# Gal(b1-3)GalNAc = biological target: Gal(b1-3)GalNAc
# In short: as §1
# [16] = biological target: Gal(b1-3)GlcNAc(b1-3)Gal(b1-4)Glc
# In short: as §1
# [17] = biological target: Gal(b1-3)[Fuc(a1-4)]GlcNAc(b1-3)Gal(b1-4)[Fuc(a1-3)]GlcNAc
# In short: as §1
# [18] = biological target: Gal(b1-4)GlcNAc(b1-2)Man(a1-3)[Gal(b1-4)GlcNAc(b1-2)Man(a1-6)]Man(b1-4)GlcNAc(b1-4)[Fuc(a1-6)]GlcNAc
# In short: as §1
# [19] = biological target: Gal(b1-4)GlcNAc(b1-2)[Gal(b1-4)GlcNAc(b1-4)]Man(a1-3)[GlcNAc(b1-4)][Gal(b1-4)GlcNAc(b1-2)[Gal(b1-4)GlcNAc(b1-6)]Man(a1-6)]Man(b1-4)GlcNAc(b1-4)GlcNAc
# In short: as §1
# [20] = biological target: Gal(b1-4)GlcNAc(b1-2)[Gal(b1-4)GlcNAc(b1-6)]Man(a1-6)[Gal(b1-4)GlcNAc(b1-2)Man(a1-3)]Man(b1-4)GlcNAc(b1-4)GlcNAc
# In short: as §1
# [21] = biological target: Gal(b1-4)GlcNAc(b1-2)[Gal(b1-4)GlcNAc(b1-6)]Man(a1-6)[GlcNAc(b1-4)][Gal(b1-4)GlcNAc(b1-2)Man(a1-3)]Man(b1-4)GlcNAc(b1-4)GlcNAc
# In short: as §1
# [22] = biological target: Gal(b1-4)GlcNAc(b1-3)Gal(b1-3)GlcNAc
# In short: as §1
# [23] = biological target: Gal(b1-4)GlcNAc(b1-3)GalNAc
# In short: as §1
# Gal4S(b1-4)GlcNAc = biological target: Gal4S(b1-4)GlcNAc
# In short: as §1
# [24] = biological target: GalNAc(a1-3)GalNAc(b1-3)Gal(a1-4)Gal(b1-4)GlcNAc
# In short: as §1
# [25] = biological target: GalNAc(b1-3)Gal(a1-6)Gal(b1-4)Glc
# In short: as §1
# [26] = biological target: GlcNAc(a1-6)Gal(b1-4)GlcNAc
# In short: as §1
# Kdn(a2-3)Gal(b1-4)GlcNAc = biological target: Kdn(a2-3)Gal(b1-4)GlcNAc
# In short: as §1
# [27] = biological target: Neu5Ac(a2-3)Gal(b1-4)[Fuc(a1-3)]GlcNAc(b1-3)Gal
# In short: as §1
# [28] = biological target: Neu5Ac(a2-3)Gal(b1-4)[Fuc(a1-3)]GlcNAc(b1-3)Gal(b1-4)GlcNAc
# In short: as §1
# [29] = biological target: Neu5Ac(a2-6)Gal(b1-4)GlcNAc(b1-2)Man(a1-3)[Neu5Ac(a2-6)Gal(b1-4)GlcNAc(b1-2)Man(a1-6)]Man(b1-4)GlcNAc(b1-4)GlcNAc
# In short: as §1
# [30] = biological target: Neu5Gc(a2-6)Gal(b1-4)GlcNAc
# In short: as §1
binder,measurement,setting,value
"CV-2L (Chromobacterium violaceum), Q7NX84 (protein) MAQQGVFTLPARINFGVTVLVNSAATQHVEIFVDNEPRAAFSGVGTGDNNLGTKVINSGSGNVRVQITANGRQSDLVSSQLVLANKLNLAVVGSEDGTDMDYNDSIVILNWPLG",glycan array binding signal (z-score),Fuc(a1-2)Gal(b1-3)GalNAc,0.156
same,glycan array binding signal (z-score),Fuc(a1-2)Gal(b1-4)Glc6S,4.43
same,glycan array binding signal (z-score),Fuc(a1-2)Gal(b1-4)GlcNAc,5.39
same,glycan array binding signal (z-score),[1],5.17
same,glycan array binding signal (z-score),[2],5.68
same,glycan array binding signal (z-score),[3],5.57
same,glycan array binding signal (z-score),[4],5.71
same,glycan array binding signal (z-score),[5],5.42
same,glycan array binding signal (z-score),[6],0.928
same,glycan array binding signal (z-score),[7],4.37
same,glycan array binding signal (z-score),[8],-0.292
same,glycan array binding signal (z-score),[9],-0.257
same,glycan array binding signal (z-score),[10],-0.019
same,glycan array binding signal (z-score),[11],-0.294
same,glycan array binding signal (z-score),[12],-0.2
same,glycan array binding signal (z-score),Fuc(a1-3)GlcNAc,1.49
same,glycan array binding signal (z-score),[13],-0.252
same,glycan array binding signal (z-score),[14],-0.341
same,glycan array binding signal (z-score),[15],-0.319
same,glycan array binding signal (z-score),Gal(a1-6)Glc,-0.347
same,glycan array binding signal (z-score),Gal(b1-3)GalNAc,-0.341
same,glycan array binding signal (z-score),[16],-0.304
same,glycan array binding signal (z-score),[17],0.831
same,glycan array binding signal (z-score),[18],-0.275
same,glycan array binding signal (z-score),[19],-0.334
same,glycan array binding signal (z-score),[20],-0.307
same,glycan array binding signal (z-score),[21],-0.316
same,glycan array binding signal (z-score),[22],-0.343
same,glycan array binding signal (z-score),[23],-0.342
same,glycan array binding signal (z-score),Gal4S(b1-4)GlcNAc,-0.355
same,glycan array binding signal (z-score),[24],-0.306
same,glycan array binding signal (z-score),[25],-0.338
same,glycan array binding signal (z-score),[26],-0.342
same,glycan array binding signal (z-score),Kdn(a2-3)Gal(b1-4)GlcNAc,-0.31
same,glycan array binding signal (z-score),[27],-0.337
same,glycan array binding signal (z-score),[28],-0.308
same,glycan array binding signal (z-score),[29],-0.336
same,glycan array binding signal (z-score),[30],-0.326
